# Laboratory results: PubChem BioAssay (EPA / NIEHS)
# Calls of active or inactive are those of the source. Rule for the calls: active = hit-call score of the fitted dose curve at least 0.9, where 1 is the maximum; inactive = score below 0.9.
# Legend:
# Details in all cases: mRNA level, 48 h; actives raise or lower the signal
# [1] = read-out: Cytochrome P450 3A4 (Homo sapiens) (UniProt P08684); experiment: LTEA_HepaRG_CYP3A4: Life Technologies and Expression Analysis (LTEA) Assay for CYP3A4 using HepaRG (AID 2283487)
# In short: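 In a human hepatic line (HepaRG), duplicate wells were treated 48 h with up to 100 uM chemical in half-log dilutions. Endpoint: CYP3A4 mRNA induction or loss relative to 0.5% DMSO vehicle, by qRT-PCR.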
# [2] = read-out: DNA damage-inducible transcript 3 (DDIT3), DDIT3 (gene 1649); experiment: LTEA_HepaRG_DDIT3: Life Technologies and Expression Analysis (LTEA) Assay for DNA damage-inducible transcript 3 (DDIT3) using HepaRG (AID 2283488)
# In short: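 Differentiated human HepaRG cells in serum-free induction medium were exposed in duplicate for 48 h to 8 concentrations (top 100 uM, half-log steps, 0.5% DMSO). DDIT3 mRNA measured by TaqMan qRT-PCR, normalized to ACTB/GAPDH/POLR2A; bidirectional fit versus DMSO.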
# [3] = read-out: Pro-epidermal growth factor (Homo sapiens) (UniProt P01133); experiment: LTEA_HepaRG_EGF: Life Technologies and Expression Analysis (LTEA) Assay for Epidermal growth factor (EGF) using HepaRG (AID 2283489)
# In short: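 HepaRG cells (~100,000/well, 48 h pre-culture) exposed in duplicate for 48 h in serum-free induction medium to 8 half-log concentrations up to 100 uM in 0.5% DMSO. EGF mRNA by qRT-PCR, normalized to ACTB/GAPDH/POLR2A; bidirectional fit versus DMSO.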
# [4] = read-out: Early growth response protein 1 (EGR1) transcription factor, EGR1 (gene 1958); experiment: LTEA_HepaRG_EGR1: Life Technologies and Expression Analysis (LTEA) Assay for Early growth response protein 1 (EGR1) transcription factor using HepaRG (AID 2283490)
# In short: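 Differentiated HepaRG cells in serum-free induction medium exposed 48 hours, duplicate, to 8 half-log concentrations up to 100 uM in 0.5% DMSO. EGR1 mRNA measured by TaqMan qRT-PCR, normalized to ACTB, GAPDH, POLR2A; bidirectional fit versus DMSO.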
# [5] = read-out: Cytochrome P450 3A7 (Homo sapiens) (UniProt P24462); experiment: LTEA_HepaRG_CYP3A7: Life Technologies and Expression Analysis (LTEA) Assay for CYP3A7 using HepaRG (AID 2283492)
# In short: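 Differentiated HepaRG cells in serum-free induction medium exposed 48 h in duplicate to 8-point half-log series from 100 uM top in 0.5% DMSO. CYP3A7 mRNA by qRT-PCR, normalized to ACTB/GAPDH/POLR2A, bidirectional fit versus DMSO.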
# [6] = read-out: CYP3A5 (gene 1577); experiment: LTEA_HepaRG_CYP3A5: Life Technologies and Expression Analysis (LTEA) Assay for CYP3A5 using HepaRG (AID 2283493)
# In short: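 Differentiated HepaRG cells in serum-free induction medium were dosed 48 h with test chemicals (8-point half-log series, top 100 uM, 0.5% DMSO, duplicate). CYP3A5 mRNA measured by qRT-PCR, normalized to ACTB, GAPDH, POLR2A; bidirectional fit versus DMSO.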
# [7] = read-out: Fatty Acid-Binding Protein 1 (FABP1), FABP1 (gene 2168); experiment: LTEA_HepaRG_FABP1: Life Technologies and Expression Analysis (LTEA) Assay for Fatty Acid-Binding Protein 1 (FABP1) using HepaRG (AID 2283494)
# In short: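 Differentiated human HepaRG cells exposed 48 h in serum-free induction medium to eight half-log concentrations up to 100 uM (0.5% DMSO), duplicate. FABP1 mRNA by qRT-PCR, normalised to ACTB, GAPDH, POLR2A; bidirectional fitting against DMSO.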
# [8] = read-out: Cytochrome P450 4A22 (Homo sapiens) (UniProt Q5TCH4); experiment: LTEA_HepaRG_CYP4A22: Life Technologies and Expression Analysis (LTEA) Assay for Cytochrome P450 4A22 (CYP4A22) using HepaRG (AID 2283495)
# In short: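 Differentiated HepaRG cells in serum-free induction medium exposed 48 h in duplicate to eight half-log concentrations up to 100 uM in 0.5% DMSO. CYP4A22 mRNA quantified by TaqMan qRT-PCR, normalized to ACTB, GAPDH and POLR2A; bidirectional fit versus DMSO.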
# [9] = read-out: Cytochrome P450 7A1 (Homo sapiens) (UniProt P22680); experiment: LTEA_HepaRG_CYP7A1: Life Technologies and Expression Analysis (LTEA) Assay for Cytochrome P450 7A1 (CYP7A1) using HepaRG (AID 2283496)
# In short: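 Gene expression endpoint in human HepaRG liver cells treated for 48 h with test chemicals (up to 100 uM, 0.5% DMSO). Values come from bidirectional concentration-response fitting versus DMSO.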
# [10] = read-out: Ezrin (EZR), EZR (gene 7430); experiment: LTEA_HepaRG_EZR: Life Technologies and Expression Analysis (LTEA) Assay for Ezrin (EZR) using HepaRG (AID 2283491)
# In short: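 Gain or loss of EZR mRNA is scored relative to 0.5% DMSO in human HepaRG cultures treated 48 h with test chemicals in duplicate, eight half-log concentrations from 100 uM.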
# Sequence of Cytochrome P450 3A4 (Homo sapiens) (P08684 whole entry, looked up): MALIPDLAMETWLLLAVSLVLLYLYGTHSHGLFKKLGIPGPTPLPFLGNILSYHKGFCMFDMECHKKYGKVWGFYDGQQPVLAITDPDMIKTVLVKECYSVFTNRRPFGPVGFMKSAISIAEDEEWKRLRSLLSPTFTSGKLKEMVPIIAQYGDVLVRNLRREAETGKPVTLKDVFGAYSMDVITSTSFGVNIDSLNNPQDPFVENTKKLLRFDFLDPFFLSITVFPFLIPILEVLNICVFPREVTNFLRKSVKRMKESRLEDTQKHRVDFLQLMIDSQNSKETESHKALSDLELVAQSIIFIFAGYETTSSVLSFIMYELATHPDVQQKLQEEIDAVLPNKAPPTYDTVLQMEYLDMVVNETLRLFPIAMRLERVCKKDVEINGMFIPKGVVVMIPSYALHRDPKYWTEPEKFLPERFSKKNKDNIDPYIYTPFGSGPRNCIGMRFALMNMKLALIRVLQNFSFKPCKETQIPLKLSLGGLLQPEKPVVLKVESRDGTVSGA
# Sequence of Cytochrome P450 3A7 (Homo sapiens) (P24462 whole entry, looked up): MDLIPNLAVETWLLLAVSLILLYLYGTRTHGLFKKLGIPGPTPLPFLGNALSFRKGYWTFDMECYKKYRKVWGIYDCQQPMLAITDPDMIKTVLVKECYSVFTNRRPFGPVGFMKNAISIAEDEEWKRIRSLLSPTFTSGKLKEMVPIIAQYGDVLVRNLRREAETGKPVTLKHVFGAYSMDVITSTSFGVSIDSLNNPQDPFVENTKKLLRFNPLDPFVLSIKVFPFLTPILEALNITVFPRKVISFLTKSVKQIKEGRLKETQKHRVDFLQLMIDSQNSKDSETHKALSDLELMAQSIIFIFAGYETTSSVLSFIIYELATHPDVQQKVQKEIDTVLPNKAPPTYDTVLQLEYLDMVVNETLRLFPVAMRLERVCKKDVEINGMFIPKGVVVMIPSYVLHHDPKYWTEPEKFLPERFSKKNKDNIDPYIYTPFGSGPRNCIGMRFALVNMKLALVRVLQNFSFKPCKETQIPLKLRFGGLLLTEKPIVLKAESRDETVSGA
smiles,measurement,setting,value
C=CC(=O)NCNC(=O)C=C,outcome,[1],inactive
same,outcome,[2],inactive
same,outcome,[3],inactive
same,outcome,[4],inactive
same,outcome,[5],inactive
same,outcome,[6],inactive
same,AC50,[7],50 µM (active)
same,AC50,[8],24.6 µM (active)
same,outcome,[9],inactive
CO/C=C(/C(=O)OC)c1ccccc1COc1cccc(C(F)(F)F)n1,AC50,[1],8.05 µM (active)
same,AC50,[2],8.83 µM (active)
same,AC50,[3],50 µM (active)
same,outcome,[4],inactive
same,AC50,[5],3.4 µM (active)
same,AC50,[6],12.1 µM (active)
same,AC50,[7],5.35 µM (active)
same,AC50,[8],5.06 µM (active)
same,AC50,[9],8.85 µM (active)
CC(C)C(=O)OCC(C)(C)C(OC(=O)C(C)C)C(C)C (centres undefined),outcome,[1],inactive
same,outcome,[2],inactive
same,outcome,[3],inactive
same,outcome,[4],inactive
same,outcome,[5],inactive
same,outcome,[6],inactive
same,outcome,[7],inactive
same,outcome,[8],inactive
same,outcome,[9],inactive
CCOP(=S)(OCC)SCSC(C)(C)C,outcome,[1],inactive
same,outcome,[2],inactive
same,outcome,[3],inactive
same,outcome,[4],inactive
same,AC50,[5],16.5 µM (active)
same,AC50,[6],2.83 µM (active)
same,AC50,[7],50 µM (active)
same,outcome,[8],inactive
same,AC50,[9],16.3 µM (active)
Cc1ccc(O)c(C)c1,outcome,[1],inactive
same,outcome,[2],inactive
same,outcome,[3],inactive
same,outcome,[4],inactive
same,outcome,[5],inactive
same,outcome,[6],inactive
same,outcome,[7],inactive
same,outcome,[8],inactive
same,outcome,[9],inactive
CC1=C2C[C@H]3[C@@H](CC=C4C[C@@H](O)CC[C@@]43C)[C@@H]2CC[C@]12O[C@@H]1C[C@H](C)CN[C@H]1[C@H]2C,outcome,[1],inactive
same,outcome,[2],inactive
same,outcome,[3],inactive
same,outcome,[4],inactive
same,outcome,[10],inactive
same,outcome,[5],inactive
same,outcome,[6],inactive
same,outcome,[7],inactive
same,outcome,[8],inactive
same,outcome,[9],inactive
CC(C)(c1ccccc1)c1ccc(O)cc1,outcome,[1],inactive
same,outcome,[2],inactive
same,outcome,[3],inactive
same,outcome,[4],inactive
same,outcome,[10],inactive
same,outcome,[5],inactive
same,outcome,[6],inactive
same,outcome,[7],inactive
same,outcome,[8],inactive
same,AC50,[9],88.7 µM (active)
CCCCCCOC(=O)c1ccccc1C(=O)OCCCCCC,outcome,[1],inactive
same,outcome,[2],inactive
same,outcome,[3],inactive
same,outcome,[4],inactive
same,outcome,[10],inactive
same,outcome,[5],inactive
same,outcome,[6],inactive
same,outcome,[7],inactive
same,AC50,[8],83.9 µM (active)
same,outcome,[9],inactive
CCCN(CCC)N=O,outcome,[1],inactive
same,outcome,[2],inactive
same,outcome,[3],inactive
same,outcome,[4],inactive
same,outcome,[10],inactive
same,outcome,[5],inactive
same,outcome,[6],inactive
same,outcome,[7],inactive
same,outcome,[8],inactive
same,outcome,[9],inactive
O=C(N[C@H]1CN2CCC1CC2)c1cc2ccoc2cn1,outcome,[1],inactive
same,outcome,[2],inactive
same,outcome,[3],inactive
same,outcome,[4],inactive
same,outcome,[10],inactive
same,outcome,[5],inactive
same,outcome,[6],inactive
same,outcome,[7],inactive
same,outcome,[8],inactive
same,outcome,[9],inactive
Cc1ccccc1O,outcome,[1],inactive
same,outcome,[2],inactive
same,outcome,[3],inactive
same,outcome,[4],inactive
same,outcome,[5],inactive
same,outcome,[6],inactive
same,outcome,[7],inactive
same,outcome,[8],inactive
same,outcome,[9],inactive
Clc1ccc(Cl)cc1,outcome,[1],inactive
same,outcome,[2],inactive
same,outcome,[3],inactive
same,outcome,[4],inactive
same,outcome,[10],inactive
same,outcome,[5],inactive
same,outcome,[6],inactive
same,outcome,[7],inactive
same,outcome,[8],inactive
same,outcome,[9],inactive
CCSC(=O)N(CC)C1CCCCC1,outcome,[1],inactive
same,outcome,[2],inactive
same,outcome,[3],inactive
same,outcome,[4],inactive
same,outcome,[10],inactive
same,outcome,[5],inactive
same,outcome,[6],inactive
same,outcome,[7],inactive
same,outcome,[8],inactive
C1CC2OC2CC1C1CO1 (centres undefined),outcome,[1],inactive
same,outcome,[2],inactive
same,outcome,[3],inactive
same,outcome,[4],inactive
same,outcome,[10],inactive
same,outcome,[5],inactive
same,outcome,[6],inactive
same,outcome,[7],inactive
same,outcome,[8],inactive
same,outcome,[9],inactive
Cc1ccccc1CO[C@@H]1C[C@@]2(C(C)C)CC[C@]1(C)O2,AC50,[1],23.1 µM (active)
same,outcome,[2],inactive
same,outcome,[3],inactive
same,outcome,[4],inactive
same,outcome,[5],inactive
same,outcome,[6],inactive
same,outcome,[7],inactive
same,outcome,[8],inactive
same,outcome,[9],inactive
O=C(NC(=O)c1cc(F)c(F)cc1Cl)Nc1cc(F)ccc1N1CCC(C(=O)O)CC1,outcome,[1],inactive
same,outcome,[2],inactive
same,outcome,[3],inactive
same,outcome,[4],inactive
same,outcome,[10],inactive
same,outcome,[5],inactive
same,outcome,[6],inactive
same,outcome,[7],inactive
same,AC50,[8],7.84 µM (active)
same,AC50,[9],6.6 µM (active)
CCNc1nc(NC(C)C)nc(SC)n1,AC50,[1],2.44 µM (active)
same,outcome,[2],inactive
same,outcome,[3],inactive
same,outcome,[4],inactive
same,outcome,[5],inactive
same,outcome,[6],inactive
same,AC50,[7],28.3 µM (active)
same,outcome,[8],inactive
same,AC50,[9],35.5 µM (active)
CCC(C)(c1ccc(O)cc1)c1ccc(O)cc1,outcome,[1],inactive
same,outcome,[2],inactive
same,outcome,[3],inactive
same,outcome,[4],inactive
same,outcome,[5],inactive
same,outcome,[6],inactive
same,outcome,[7],inactive
same,outcome,[8],inactive
same,AC50,[9],50 µM (active)
O=C(O)C(F)(F)C(F)(F)C(F)(F)C(F)(F)C(F)(F)C(F)(F)C(F)(F)C(F)(F)F,AC50,[1],81.7 µM (active)
same,AC50,[2],77.9 µM (active)
same,outcome,[3],inactive
same,AC50,[4],83.4 µM (active)
same,AC50,[5],89 µM (active)
same,outcome,[6],inactive
same,AC50,[7],81.1 µM (active)
same,AC50,[8],90 µM (active)
same,AC50,[9],86.7 µM (active)
CCC(=O)O[C@H]1CC[C@H]2[C@@H]3CCC4=CC(=O)CC[C@]4(C)[C@H]3CC[C@]12C,outcome,[1],inactive
same,outcome,[2],inactive
same,outcome,[3],inactive
same,outcome,[4],inactive
same,outcome,[10],inactive
same,outcome,[5],inactive
same,outcome,[6],inactive
same,AC50,[7],19.9 µM (active)
same,AC50,[8],0.308 µM (active)
same,AC50,[9],13.1 µM (active)
